From PubChem BioAssay AID687016 (The Scripps Research Institute Molecular Screening Center, 2013)
About 2,800 (0.76%) of roughly 370,000 compounds were called active. Cut-off read from the data, not from the text of the source: active = inhibition above about 21%; inactive = the rest. The list comes from a sample in which actives are over-represented; it also holds similar structures and randomly drawn compounds.

Each compound was assayed against E3 ubiquitin-protein ligase UHRF1 (Homo sapiens) (UniProt Q96T88) (assay: UHRF1 methylated DNA binding inhibitors, primary screen, counter-screen for MBD2 inhibitor project, biochemical, TR-FRET, human UHRF1, single concentration (AID 687016;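 note: UHRF1 SRA domain binding a hemimethylated CpG hairpin DNA probe; 0% = median of test compound wells and 100% = reference inhibitor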)). Conditions: UHRF1 binding to methylated oligo, at 4.4 µM, active compounds read high.
E3 ubiquitin-protein ligase UHRF1 (Homo sapiens), sequence (Q96T88 whole entry, looked up, the tested form may be a part): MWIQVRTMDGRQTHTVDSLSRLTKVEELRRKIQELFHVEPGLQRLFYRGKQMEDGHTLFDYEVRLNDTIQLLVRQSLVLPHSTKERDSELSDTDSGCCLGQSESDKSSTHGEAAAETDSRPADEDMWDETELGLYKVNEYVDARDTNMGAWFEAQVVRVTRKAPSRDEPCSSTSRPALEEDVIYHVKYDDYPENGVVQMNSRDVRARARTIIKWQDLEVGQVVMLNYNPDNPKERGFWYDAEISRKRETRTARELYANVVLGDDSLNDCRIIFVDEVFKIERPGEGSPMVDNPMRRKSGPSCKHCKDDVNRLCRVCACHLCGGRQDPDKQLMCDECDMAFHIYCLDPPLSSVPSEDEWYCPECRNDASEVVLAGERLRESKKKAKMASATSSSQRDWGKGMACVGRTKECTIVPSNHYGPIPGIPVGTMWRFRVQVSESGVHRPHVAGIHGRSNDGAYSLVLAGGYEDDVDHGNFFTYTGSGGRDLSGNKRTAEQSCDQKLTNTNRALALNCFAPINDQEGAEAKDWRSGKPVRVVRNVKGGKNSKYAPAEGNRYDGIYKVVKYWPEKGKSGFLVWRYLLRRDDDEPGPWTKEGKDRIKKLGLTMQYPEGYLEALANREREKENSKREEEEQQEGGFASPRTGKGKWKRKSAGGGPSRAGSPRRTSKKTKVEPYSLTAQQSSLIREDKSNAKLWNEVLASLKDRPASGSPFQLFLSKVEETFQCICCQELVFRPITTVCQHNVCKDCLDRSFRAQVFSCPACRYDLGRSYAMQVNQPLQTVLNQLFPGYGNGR
With `COCC(=O)N(C)C[C@H]1Oc2cc(Br)ccc2S(=O)(=O)N([C@H](C)CO)C[C@H]1C` the inhibition was 0.32% (inactive). In the case of `CCN(CC(=O)Nc1ccc(NC(C)=O)cc1)C(=O)C1CC(=O)N(Cc2ccc(C)cc2)C1` (centres undefined), the inhibition is reported as 21.3% (active). With `C[C@@H]1Cn2cnc(C(=O)Nc3ccc(CNC(=O)OC(C)(C)C)cc3)c2C(=O)N1` the inhibition was 2.17% (inactive). For `CCc1nc2ccccc2n(CCOCCOCCn2c(=O)c(CC)nc3ccccc32)c1=O`, the inhibition was 0.72% (inactive). `COc1ccc(NC(=O)C2(C)Cc3c(-c4cccc(NC(C)=O)c4)ccnc3O2)cc1OC` (centres undefined) was tested, and the inhibition was 3.78% (inactive). With `CCOC(=O)[C@]12CCCCC/C=C\1N(Cc1ccc(OC)cc1)C(=O)[C@H]2CC(=O)N1CCOCC1` the inhibition was -3.09% (inactive). In the case of `Cc1cc2c(cc1C)N(Cc1ccccc1)C1=NCCCN12`, the inhibition is reported as -2.05% (inactive). In the case of `C=CS(=O)(=O)N(Cc1nnn(Cc2ccccc2)c1Br)[C@H](C(=O)OC)C(C)C`, the inhibition is reported as 3.67% (inactive). `COc1c(C)cc(C(=O)C2CCCN(S(=O)(=O)c3c(C)noc3C)C2)cc1C` (centres undefined) was tested, and the inhibition was 20.7% (active). `O=C(OC12CCCN(C1)/C(=C/c1ccccc1)C2)c1ccco1` (centres undefined) was tested, and the inhibition was 3.41% (inactive). `CCOc1ccc(N(CC(=O)Nc2c(C)n(C)n(-c3ccccc3)c2=O)S(=O)(=O)c2ccc(Cl)s2)cc1` was tested, and the inhibition was -0.95% (inactive). For `CCN(CC)CCCNC(=O)Cn1cnc2sc(C)c(S(=O)(=O)N3CCN(c4ncccn4)CC3)c2c1=O`, the inhibition was 31.2% (active). With `COc1ccc(NC2CCCN(C(=O)c3ccncc3)C2)cc1` (centres undefined) the inhibition was -3.03% (inactive). In the case of `COc1ccc(OCC(=O)Nc2cc(C)c(Cl)cc2OC)c([N+](=O)[O-])c1`, the inhibition is reported as -2.47% (inactive). With `O=C(O)c1ccc(NN=CC2=C(N3CCOCC3)/C(=C/c3ccccc3)CC2)cc1` the inhibition was 22.5% (active). For `Cc1cc(C(=O)Nc2ccc(C)c(S(=O)(=O)N3CCOCC3)c2)c2ccccc2n1`, the inhibition was 6.42% (inactive). For `CCC(C)[C@@H](C(=O)OC)N(CCc1cn(Cc2ccccc2)nn1)S(=O)(=O)c1ccccc1Br` (some centres undefined), the inhibition was -0.53% (inactive). In the case of `COc1ccc(Cn2ccc3ccc(-c4ccc5ccn(Cc6ccccc6C)c5c4)cc32)cc1`, the inhibition is reported as -0.92% (inactive). With `Cc1cc(C(=O)NNC(=O)c2cccc(S(=O)(=O)N3CCOCC3)c2)c2ccccc2n1` the inhibition was -0.61% (inactive). In the case of `O=C(Nc1cccc(Cl)c1)OC1CC2CC1[C@H]1CCCCN1[C@H]2Cc1ccccc1` (some centres undefined), the inhibition is reported as 0.5% (inactive). `CCOC(=O)[C@]12CCCC3=C1N(CCC3)C(=O)[C@@H](CC(=O)NCc1cccs1)C2` was tested, and the inhibition was -1.06% (inactive). In the case of `COc1ccc(CCN2C(=O)N(c3ccc(OC)cc3)C(=O)C2CC(=O)Nc2ccc(OC)cc2)cc1` (centres undefined), the inhibition is reported as 37.7% (active). For `O=C(NCCCc1ccccc1)[C@H](Cc1ccccc1)NC1(C(=O)NCCc2c[nH]c3ccccc23)CCC1`, the inhibition was 0.93% (inactive). For `O=C(NC1CCCCN(Cc2ccc(Cl)cc2)C1=O)c1ccc(Br)cc1` (centres undefined), the inhibition was -3.02% (inactive). For `Cc1ccc(-n2c(SCC(=O)Nc3cccc4ccccc34)nnc2-c2ccco2)cc1`, the inhibition was -0.24% (inactive). In the case of `COc1ccc(CCNC(=O)CN(c2ccccc2)S(=O)(=O)c2ccccc2)cc1`, the inhibition is reported as 1.05% (inactive). In the case of `Nc1ccc2nc3c(=O)[nH]c(=S)[nH]c3nc2c1`, the inhibition is reported as 29.6% (active). With `Cc1cc(Br)cn2c(Cc3ccccc3C(F)(F)F)c(C3CCCCC3)nc12` the inhibition was 11.3% (inactive). `OC(C#CCN1CCOCC1)(c1ccccc1)C1CCCCC1` (centres undefined) was tested, and the inhibition was 1.93% (inactive). For `COc1ccc(Cc2n[nH]c(=S)n2NC(=O)Nc2ccc(C)cc2)cc1`, the inhibition was -1.17% (inactive). With `CN(C)S(=O)(=O)c1cccc(C(=O)N/N=C\c2ccco2)c1` the inhibition was -2.24% (inactive). For `C[C@H]1CN([C@@H](C)CO)S(=O)(=O)c2ccc(-c3cccc(F)c3)cc2O[C@@H]1CN(C)C`, the inhibition was 0.38% (inactive). For `C=CCN1[C@@H](Cc2ccccc2)COc2cccc(N3CCSCC3)c2S1(=O)=O`, the inhibition was -0.98% (inactive). In the case of `O=C(c1ccc(C(F)(F)F)cc1)N1CCC(=O)N([C@H](COCc2ccccc2)Cc2ccccc2)CC1`, the inhibition is reported as -0.62% (inactive). For `O=C(COC(=O)c1ccccc1C(=O)N1CCN(c2ccccc2)CC1)NCc1ccccc1`, the inhibition was -3.11% (inactive). `Cc1ccc(S(=O)(=O)N(CC(=O)N/N=C/c2ccc(F)cc2)c2cccc3cccnc23)cc1` was tested, and the inhibition was 24.1% (active). `C[C@H](C(=O)N(C)c1ccccc1)[C@@H](O)c1ccc(Cl)cc1` was tested, and the inhibition was -0.97% (inactive). In the case of `O=S1(=O)c2c(cccc2N2CCSCC2)Oc2ccccc2CN1Cc1cn(Cc2ccc(F)cc2)nn1`, the inhibition is reported as 2.59% (inactive). In the case of `CC(Cc1cccs1)N(Cc1ccc(Cl)cc1)C(=O)c1ccncc1` (centres undefined), the inhibition is reported as 26.1% (active). With `CCOc1ccc(NC(=O)c2ccc(NC(=O)COC(=O)c3ccc(NC(=O)CC#N)cc3)cc2)cc1` the inhibition was 23.6% (active). `O=C(NCCC1=CCCCC1)C1CCN(S(=O)(=O)c2ccc(Cl)s2)CC1` was tested, and the inhibition was -0.71% (inactive). In the case of `COC(=O)c1ccccc1-n1cc(COC(=O)NCCc2ccccc2)nn1`, the inhibition is reported as 0.82% (inactive). In the case of `O=C(Nc1ccc(F)cc1)c1cccnc1N1CCOCC1`, the inhibition is reported as -3.63% (inactive). For `COC(=O)[C@H](C(C)C)N(CCCc1cn(Cc2ccccc2)nn1)S(=O)(=O)c1ccc(F)cc1Br`, the inhibition was 7.41% (inactive). For `Cc1cccc(Cn2c(N3CCN(c4ccccc4)CC3)nc3c2c(=O)n(C)c(=O)n3C)c1`, the inhibition was 23.8% (active). In the case of `Brc1ccc2nc(-c3ccccc3)c(Cc3ccccc3)n2c1`, the inhibition is reported as 11% (inactive). For `O=C(N1CCOCC1)N1CC[C@H]2[C@H](CCCN2Cc2ccc(F)cc2)C1`, the inhibition was -1.64% (inactive). For `COc1ccc(C(C)C)cc1-c1ccc2nncn2c1`, the inhibition was 42.2% (active). In the case of `COc1cccc(N(C)C(=O)[C@@H](C)[C@@H](O)c2ccc3ccccc3c2)c1`, the inhibition is reported as -1.4% (inactive). `COc1ccc(NS(=O)(=O)c2ccc(C)c(C(=O)NCC(c3cccs3)N3CCOCC3)c2)cc1` (centres undefined) was tested, and the inhibition was 3.98% (inactive). In the case of `CCOc1cc2[nH]c(=S)n(CCN3CCCCC3C)c(=O)c2cc1OCC` (centres undefined), the inhibition is reported as 66% (active). With `NC(=O)c1ccc(CN2CCC(Cc3ccccc3)CC2)cc1` the inhibition was -0.37% (inactive). `Cc1ccc(C(=O)C2CCN(CC(=O)NCCC(C)C)CC2)cc1` was tested, and the inhibition was 9.98% (inactive). `COc1ccnc(C(=O)N2CCC(Oc3cccnc3)CC2)c1` was tested, and the inhibition was -0.76% (inactive). In the case of `CCOc1cc2[nH]c(=S)n(CCCN3CCCC3=O)c(=O)c2cc1OCC`, the inhibition is reported as -0.84% (inactive). With `CCCCCN1CCCCC(NC(=O)C(C)CCC)C1=O` (centres undefined) the inhibition was -0.32% (inactive). With `OC(CN1C2=NCCCN2c2ccccc21)c1ccc(Br)cc1` (centres undefined) the inhibition was 68.9% (active). For `COc1nc(-c2ccc(Cl)cc2)ccc1-c1noc(-c2cccs2)n1`, the inhibition was 37.1% (active). In the case of `COC(=O)c1ccc2nc(-c3ccc(Cl)cc3)c(Cc3cccc(F)c3)n2c1`, the inhibition is reported as 10.2% (inactive). With `OCC(CO)(CO)NCc1ccc(-c2ccccc2)cc1` the inhibition was 24.9% (active). `O=C(NC1CCC1)c1ccc(C#Cc2cccc(F)c2)c[n+]1[O-]` was tested, and the inhibition was -2.83% (inactive). With `COCC(=O)N1CCCC(C(=O)c2ccc(C(F)(F)F)cc2)C1` (centres undefined) the inhibition was 2.82% (inactive). `C[C@@H](NC(=O)c1ccccc1OCC(=O)Nc1ccc(I)cc1)C(=O)N(C)Cc1ccccc1` was tested, and the inhibition was 0.7% (inactive). In the case of `CCCn1c(C(Cc2ccccc2)NC(=O)COC)nc2ccccc21` (centres undefined), the inhibition is reported as -1.58% (inactive). `C[C@@H]1CN([C@H](C)CO)S(=O)(=O)c2ccc(C#C[C@@H](C)O)cc2O[C@@H]1CN(C)Cc1ccc(-c2ccccc2)cc1` was tested, and the inhibition was 0.52% (inactive). For `C=CCN1C(=O)[C@H](CC(=O)NCCCN2CCCC2=O)[C@@]2(C(=O)OCC)CCCC=C12`, the inhibition was 1.86% (inactive). With `Cc1cc([N+](=O)[O-])nn1CC(=O)Nc1ccc(Cc2ccncc2)cc1` the inhibition was -2.12% (inactive). `COc1ccccc1C(=O)NC1CCCCN(C(C)C)C1=O` (centres undefined) was tested, and the inhibition was 2.58% (inactive). With `S=C(NC1CCCCC1)NN1CCOCC1` the inhibition was 32.8% (active). `C=CCN1C(=O)[C@@H](CC(=O)N2CCN(C(=O)c3ccco3)CC2)[C@]2(C(=O)OC)CCCCC=C12` was tested, and the inhibition was 1.46% (inactive). In the case of `CCCCOCCCNC(=O)C[C@H]1C[C@@]2(C(=O)OC)C(=C[C@H](C(C)(C)C)O[C@@H]2C)N(CCc2ccc(OC)c(OC)c2)C1=O`, the inhibition is reported as -0.73% (inactive). For `CCOC(=O)c1ccc2[nH]c(C)c(CN3CCN(C)CC3)c(=O)c2c1`, the inhibition was -2.6% (inactive). In the case of `NC1=CC(=O)C(=O)c2cccnc21`, the inhibition is reported as 21.7% (active). In the case of `CCOC(=O)C1CCN(C(=O)C(C)(C)NC(=O)Nc2ccccc2Cl)CC1`, the inhibition is reported as 0.18% (inactive). In the case of `COc1ccc([C@H]2OC(=O)C[C@H]2C(=O)N2CCN(c3ccccc3F)CC2)cc1OC`, the inhibition is reported as -2.23% (inactive). For `COc1ccc(Cn2cc(CN3[C@@H](CC(C)C)COc4cc(Br)ccc4S3(=O)=O)nn2)cc1`, the inhibition was -1.35% (inactive). For `O=C(NCCCc1ccccc1)C(=O)c1c[nH]c2ccccc12`, the inhibition was -1.59% (inactive). For `C#CCN([C@H](C(=O)OC)C(C)CC)S(=O)(=O)c1ccccc1Br` (some centres undefined), the inhibition was -1.76% (inactive). In the case of `Cc1cc(C)cc(OCC(=O)NNC(=O)CCN2C(=O)c3ccccc3C2=O)c1`, the inhibition is reported as -0.19% (inactive).
